# In PubChem BioAssay (NCATS):
# Values joined by “and” are separate entries in the source; they are usually repeats but may differ in a detail not shown here. Identical values can stand only once. Records with an inconclusive call do not appear. A number with no mark means an inactive call. Active and inactive are the calls of the source. The call rests on the fitted dose curve; in most records, active means well fitted cell-killing curve with a large enough effect; inconclusive means small, poorly fitted or top-dose-only effect; inactive means flat fitted curve, though single readings scatter.
# Assays:
# [1] = Cellular viability qHTS for adrenocortical cancer (ACC) cell line SW-13 (AID 1963989); details: SW-13 ACC cells viability, CellTiter-Glo, 48 h; activity (max response): hits give low values; further: nearly all actives have a fitted effect of over 65% in size;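 on activity (max response): cells grown in serum-free medium with ITS supplement; on the % scale 0 is the no-effect control and ±100 the full control effect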
# Method in brief: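 SW-13 cells in ITS-supplemented serum-free DMEM were plated overnight, then exposed for 48 h at 37C to compound titrations (up to 46 uM final). Viability was read by CellTiter-Glo luminescence; four-parameter logistic fits gave IC50 and efficacy.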
# [2] = Cellular viability qHTS for adrenocortical cancer (ACC) cell line NCI-H295R (AID 1963990); further: nearly all actives have a fitted effect of over 60% in size;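 on activity change, negative = viability loss: 0% = DMSO only wells and -100% = full killing with cytotoxic reference compound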
# Method in brief: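 Luminescent ATP read-out (CellTiter-Glo, 20 min RT) after 48 h drug exposure of NCI-H295R cells; a titration up to 46 uM final. Data normalized to doxorubicin (100% inhibition) and DMSO (0%); 4-parameter fit gives IC50, max response.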
# Potency means the concentration at half of the fitted maximal effect.
SMILES,activity (max response) [1],Potency [2],Potency [1],"activity change, negative = viability loss [2]"
Cc1cccc(-c2[nH]ncc2-c2ccc(F)c(-c3cnn(CCO)c3)c2)n1,-6.75%,inactive,–,–
COc1ccc(-c2cc(C(O)C3CCCCN3)c3ccccc3n2)cc1 (stereo not given),–,11.2 µM (active),28.2 µM (active),–
COc1ccc(COc2ccc(Cc3cnc(N)nc3N)cc2OC)cc1,-16.4%,inactive,–,–
Cc1ccc(NS(=O)(=O)c2ccc3c(c2)C2C=CCC2C(c2ccc(C(=O)O)cc2)N3)cc1C (stereo not given),-1.16%,inactive,–,–
CN(C)CCNC(=O)COc1c2cccc1Cc1cccc(c1OCC(=O)NCCN(C)C)Cc1cccc(c1OCC(=O)NCCN(C)C)Cc1cccc(c1OCC(=O)NCCN(C)C)C2,14.5%,–,–,4.99% [at 9.17 µM]
COc1ccc2[nH]c(S(=O)Cc3ncc(C)c(OC)c3C)nc2n1 (stereo not given),4.99% and -14.4%,inactive,–,–
CC(C)CCOC(=O)c1ccc(N(C)C)cc1,5.28%,inactive,–,–
CO[C@H]1C=CO[C@@]2(C)Oc3c(C)c(O)c4c(O)c(c(/C=N/N5CCN(C)CC5)c(O)c4c3C2=O)NC(=O)/C(C)=C\C=C[C@H](C)[C@H](O)[C@@H](C)[C@@H](O)[C@@H](C)[C@H](OC(C)=O)[C@@H]1C,-17.1%,inactive,–,–
CCCCCCCCCCCCOCCO,0.306%,inactive,–,–
CC(=O)Oc1ccc(C(=C2CCCCC2)c2ccc(OC(C)=O)cc2)cc1,-5.44%,inactive,–,–
CN1C(=O)N(c2cc(Cl)cc(Cl)c2)C(=O)[C@]12CN(Cc1cc(C(=O)O)cs1)C[C@H]2c1ccc(C#N)cc1,-17%,inactive,–,–
N[C@@H](Cc1cc(I)c(O)c(I)c1)C(=O)O,8.5%,inactive,–,–
O=C(CCCc1ccc2cccnc2n1)NCc1cc(-c2ccc(F)c(C(F)(F)F)c2)no1,1.37%,inactive,–,–
COC(=O)c1c(Cl)c(Cl)c(C(=O)OC)c(Cl)c1Cl,12.2%,inactive,–,–
CCN(CC)CCOCCOC(=O)C1(c2ccccc2)CCCC1,-3.2%,inactive,–,–
COC(=O)C1=C(C)NC(C)=C(C(=O)OCC(C)=O)C1c1ccccc1[N+](=O)[O-] (stereo not given),–,6.51 µM (active),16.4 µM (active),–
COCCNCc1ccc(-c2cc3nccc(Oc4ccc(NC(=O)C5(C(=O)Nc6ccc(F)cc6)CC5)cc4F)c3s2)nc1,–,3.16 µM (active),3.55 µM (active),–
CCOC(=O)c1ccc(O)c(O)c1,-9.67%,inactive,–,–
C=C[C@H]1CN2CC[C@H]1C[C@H]2[C@H](O)c1ccnc2ccc(OC)cc12,-6.74%,inactive,–,–
O=C(CCNC(=O)c1ccc(OC(F)(F)F)cc1)N[C@@H]1CCCc2ccccc21,-26.4%,inactive,–,–
O=C(Nc1ccc2c(c1)CCN(Cc1ncn[nH]1)C2)c1ccccc1-c1ccc(C(F)(F)F)cc1,-15.2%,inactive,–,–
O=C1Cc2cc(C(=O)NC3C[C@H]4CC[C@@H](C3)N4S(=O)(=O)CC3CCN(CCCC(F)(F)F)CC3)c(Cl)cc2N1 (stereo not given in full),-5.12%,inactive,–,–
O=C1NC(=O)C(c2ccccc2)(c2ccccc2)N1,-5.02%,inactive,–,–
CCc1ccc(/C=C2/SC(=S)NC2=O)cc1,–,17.8 µM (active),25.1 µM (active),–

SMILES,activity (max response) [1],Potency [2],Potency [1],"activity change, negative = viability loss [2]"
C[C@@H]1CCN(C(=O)CC#N)C[C@@H]1N(C)c1ncnc2[nH]ccc12,-8.3%,inactive,–,–
COc1ccc(C(=O)N2CCN(C(=O)/C=C/c3ccc(Br)cc3)CC2)cc1,-12.8%,inactive,–,–
Cn1cc(-c2nc(N[C@@H]3CCCC[C@@H]3N)c(F)c3c2C(=O)NC3)cn1,8.72%,–,–,0.124% [at 3.81 µM]
OC1CCC(Oc2cccc3cnc(Nc4ccc5nc[nH]c5c4)nc23)CC1 (stereo not given),–,2.51 µM (active),7.94 µM (active),–
COC1=C2C[C@H](C)C[C@H](OC)[C@H](O)[C@@H](C)/C=C(/C)[C@H](OC(N)=O)[C@@H](OC)/C=C\C=C(\C)C(=O)NC(=CC1=O)C2=O,-3.63%,inactive,–,–
OCCOCCN1CCN(C2=Nc3ccccc3Sc3ccccc32)CC1,-9.48%,inactive,–,–
C=CC[N+]1([C@H]2C[C@H]3[C@@H]4CC[C@H]5C[C@H](OC(C)=O)[C@@H](N6CCCCC6)C[C@]5(C)[C@H]4CC[C@]3(C)[C@H]2OC(=O)CC)CCCCC1,-4.47%,inactive,–,–
CC(C)NC(=O)N1CC[C@H](N=C2Nc3cc(F)ccc3N(CC(F)F)c3ccc(Cl)cc32)C1,-16%,inactive,–,–
C=CC(=O)N1C[C@H](Nc2ncnc3[nH]ccc23)CC[C@@H]1C,-23.7%,inactive,–,–
CN(CC1(C)CCCO1)S(=O)(=O)c1ccc(Cl)c(S(N)(=O)=O)c1 (stereo not given),13.7%,inactive,–,–
Cc1cc2nc3ccc(=[N+](C)C)cc-3sc2cc1N,–,5.8 µM (active),4.61 µM (active),–
COc1ccc2c(c1)c(CC(=O)OC/C=C(\C)CC/C=C(\C)CCC=C(C)C)c(C)n2C(=O)c1ccc(Cl)cc1,2.52%,inactive,–,–
CC(C)Cc1ccc(C(C)C(=O)OCc2ccccn2)cc1 (stereo not given),14%,inactive,–,–
CC(=O)Nc1ccc(C(=O)NC(C)(C)C)cc1,-16.7%,inactive,–,–
COc1ccc2c(c1)CC[C@@H]1[C@@H]2CC[C@]2(C)[C@@H](NCCCCCCN3C(=O)C=CC3=O)CC[C@@H]12,-14.7%,inactive,–,–
Cc1nc2ccccn2c(=O)c1CCN1CCC(C(=O)c2ccc(F)cc2)CC1,-20%,inactive,–,–
CNC(=O)c1c(C)oc2cc(Oc3ncnc4cc(OC)c(OC)cc34)ccc12,9.66%,inactive,–,–
CC(C)[N+](C)(CCOC(=O)C1c2ccccc2Oc2ccccc21)C(C)C,-9.17%,inactive,–,–
COc1cccc2c1C(=O)c1c(O)c3c(c(O)c1C2=O)C[C@@](O)(C(C)=O)C[C@@H]3O[C@H]1C[C@H](N)[C@H](O)[C@H](C)O1,–,461 nM (active) and 2.24 µM (active),51.7 nM (active) and 501 nM (active),–
O=C(O)Cn1c(=O)n(Cc2ccc(Br)cc2F)c(=O)c2ccc(Cl)cc21,14.5%,inactive,–,–
CCC(C(=O)OCCN1CCOC(c2ccccc2)C1C)c1ccccc1 (stereo not given),3.6%,inactive,–,–
Cc1cc(Nc2cc(N)ncn2)c(=O)n2c1C(=O)NC21CCCCC1,0.221%,inactive,–,–
CC(C)OP(=O)(CP(=O)(OC(C)C)OC(C)C)OC(C)C,9.07%,inactive,–,–
Cc1ccc(/C(=C\CN2CCCC2)c2ccccn2)cc1,2.73%,inactive,–,–

SMILES,activity (max response) [1],Potency [2],Potency [1],"activity change, negative = viability loss [2]"
OC(CCN1CCCCC1)(c1ccccc1)c1ccccc1,3.2%,inactive,–,–
[O-][n+]1ccccc1SSc1cccc[n+]1[O-],–,0.0893 µM (active),1.59 µM (active),–
CC(=O)Nc1ccc(S(=O)(=O)Nc2ccc([N+](=O)[O-])cc2)cc1,3.97%,inactive,–,–
Nc1ccc(N=Nc2ccccc2)c(N)n1,-2.95%,inactive,–,–
CC(C)C[C@H](CC(=O)O)C(=O)N[C@@H](Cc1c[nH]c2ccccc12)C(=O)N[C@@H](C)c1ccccc1,0.614%,inactive,–,–
CCC(=O)O[C@]1(C(=O)CO)CC[C@H]2[C@@H]3CCC4=CC(=O)CC[C@]4(C)[C@H]3CC[C@@]21C,7.43%,inactive,–,–
CCN1C(=O)c2ccccc2C1Nc1ccc(OCCN2CCCCC2)cc1 (stereo not given),0.694%,inactive,–,–
CCCCC1C(=O)N(c2ccccc2)N(c2ccc(O)cc2)C1=O (stereo not given),–,5.17 µM (active),16.4 µM (active),–
COc1ccc(CCN(C)CCCC(C#N)(c2ccc(OC)c(OC)c2)C(C)C)cc1OC (stereo not given),-2.85% and -16.8%,inactive,–,–
CC[N+](CC)(CCNC(=O)C(=O)NCC[N+](CC)(CC)Cc1ccccc1Cl)Cc1ccccc1Cl,-1.37%,inactive,–,–
Nc1ccc(S(=O)(=O)Nc2ccccc2)cc1,5.64%,inactive,–,–
CCc1oc2ccccc2c1C(=O)c1cc(Br)c(O)c(Br)c1,–,7.31 µM (active),7.31 µM (active),–
C[C@H](Nc1nc(N[C@H](C)C(F)(F)F)nc(-c2cccc(Cl)n2)n1)C(F)(F)F,-11.6%,inactive,–,–
COc1ncc(Nc2ncc([C@H](C)N3CCN(S(C)(=O)=O)CC3)cc2-c2nc(C)nc(N)n2)cc1F,-5.36%,0.224 µM (active),–,–
CCCN1C[C@H](CSC)C[C@@H]2c3cccc4[nH]cc(c34)C[C@H]21,-4.04%,inactive,–,–
CCN(CC)CCNC(=O)c1cc(Br)c(N)cc1OC,-8.12%,inactive,–,–
CN(C)C(=O)CNC(=O)Cc1ccccc1,-6.74%,inactive,–,–
Cc1ccccc1C(=O)N1CC/C(=N\OS(=O)(=O)O)c2ccc(Cl)cc21,5.63%,inactive,–,–
O=C1NC(=O)/C(=C/c2ccc(-c3ccc(F)cc3O)o2)S1,–,25.1 µM (active),28.2 µM (active),–
CN1CCN(C2=Nc3ccccc3Sc3ccc(Cl)cc32)CC1,-24.6%,inactive,–,–
CC(C(O)c1ccc(O)cc1)N1CCC(Cc2ccccc2)CC1 (stereo not given),-9.39%,inactive,–,–
CCCCc1nc(Cl)c(CO)n1Cc1ccc(-c2ccccc2-c2nn[nH]n2)cc1,12.4%,inactive,–,–
